Compound activity (PubChem BioAssay)
Choline anaer gr = blocks anaerobic gram-negative growth on choline | Gram-negative bacterium anaerobic choline minimal medium, absorbance growth; active compounds read low | calls only | 55,000 compounds, 0.2% hits; call rule not given here
* marks the source's active call; other numbers are inactive results; i = inactive; + = active, no number; ! = repeats disagree. The sample as a whole holds a higher share of hits than the screen did.

SMILES	Choline anaer gr
Cc1nnc(NC(=O)Cn2cnc3onc(C)c3c2=O)s1	i
Cc1cccc(N2CCN(c3ccc(NC(=O)c4ccccc4Cl)c(C(=O)O)c3)CC2)c1C	i
COc1cc(N2CCC(N(C)C)CC2)ccc1Nc1ncc(Cl)c(Nc2ccccc2P(C)(C)=O)n1	i
Cc1ccc(C(=O)N2CCc3ccc(CNC(=O)NCc4ccccc4)cc32)cc1	i
CCSc1nnc(-c2nn(C)c3c2CN(S(=O)(=O)c2ccc(F)c(Cl)c2)CC3)n1CC	i
Cc1cc(NCc2ccccn2)n2nc(C(F)(F)F)c(-c3ccccc3Cl)c2n1	i
COc1ccc(S(=O)(=O)N2CCN(Cc3noc(CCC(=O)N(C)Cc4ccccc4)n3)CC2)cc1	i
CC(C)OC(=O)CSc1nnc2c(S(=O)(=O)N3CCN(c4ccc(F)cc4)CC3)cccn12	i
Oc1ccc(C2NCCc3c2[nH]c2ccc(Cl)cc32)cc1O (configuration not stated)	i
CCOc1cc(CNCCSc2nnnn2C)cc(Br)c1OCC(N)=O	i
Cc1ccccc1-c1cc2n(C)c(C)c(CCC(=O)NCc3ccccn3)c(=O)n2n1	i
COc1ccc(NC(=O)N2Cc3cccn3-c3ccccc32)cc1OC	i
CN(CCNc1ncnc2onc(-c3cccc(Cl)c3)c12)C1CCCCC1	+
COc1cc(Br)cc(CC2C(=O)N(C)c3ccccc32)c1OC (configuration not stated)	i
COc1ccc(Cl)cc1NC(=O)c1c(-c2ccc(C)cc2)nnc2ccccc12	i
CCCCC[C@H](O)CC[C@H]1[C@H](O)CC(=O)[C@@H]1CCCCCCC(=O)O	+!
COc1ccc(N2CCN(c3nccc4ccc(C(=O)NC5CCCC5)cc34)CC2)cc1	i
COc1ccc(C(=O)Nc2sc3c(c2-c2nc4ccccc4s2)CCN(C(C)C)C3)cc1OC	+
CC(C)CN1CCN(S(=O)(=O)c2ccc(-c3nnc(C(C)C)o3)o2)CC1	+
CC(C)c1nnc(-c2ccc(S(=O)(=O)N3CCN(C(C)C)CC3)o2)o1	i
COc1cccc(-c2nn(C)c3sc(C(=O)N(C)Cc4ccccc4)cc23)c1	i
CC(C)n1c(=O)c(=O)[nH]c2cc(-c3noc(-c4ccc(Br)cc4)n3)ccc21	i
COCCn1ccc2nc(C)c(C(=O)NC3CCCCC3)cc2c1=O	i
Cc1ccc2c(c1)N(C(=O)C1CCN(S(=O)(=O)c3cccnc3)CC1)CCO2	i
Cc1onc(-c2ccccc2Cl)c1C(=O)N[C@@H]1C(=O)N2[C@@H]1SC(C)(C)[C@@H]2C(=O)O	+
SMILES	Choline anaer gr
O=C(O)CCC/C=C\C[C@@H]1[C@@H](/C=C/[C@@H](O)COc2cccc(C(F)(F)F)c2)[C@H](O)C[C@@H]1O	+!
CN1CCN(S(=O)(=O)c2cc(-c3ccc(=O)[nH]n3)ccc2Cl)CC1	i
Cc1nc2nc3c(c(Nc4cccc(Cl)c4)n2n1)CCC3	i
CC(C)OC(=O)CCCC=CCC1C(O)CC(O)C1CCC(O)CCc1ccccc1 (configuration not stated)	i
COc1ccc(NC(=O)Nc2c(-c3cccnc3)[nH]c3ccccc23)cc1	i
CC1CCN(c2ccc(NC(=O)c3ccccc3Cl)c(C(=O)O)c2)CC1	+
Cc1sc2cc(C(=O)N3CCC(N4CCCCC4)CC3)[nH]c2c1CN1CCCCC1	+
CCc1ccc(NC(=O)Nc2c(-c3ccccc3)[nH]c3ccccc23)cc1	+
CCOc1cc(-c2ccc(C)cc2)nc2ccc(C(=O)N3CCN(c4ccccn4)CC3)cc12	i
Cc1nc(OCC(=O)Nc2ccc(F)cc2F)c2ccccc2n1	+
CN1CCN(CCNc2nc(C3CC3)nc3c2CCC3)CC1	i
CCCN1CCc2nc(NC(=O)c3ccc(S(=O)(=O)N4CCc5ccccc5C4)cc3)sc2C1	i
Cc1ccsc1C(=O)N1CCCCC1CCN1CCOCC1 (configuration not stated)	i
CCCCC[C@H](O)/C=C/[C@@H]1[C@@H](C/C=C/CCCC(=O)O)[C@H](O)C[C@H]1O	i
CCOC(=O)c1c(NC(=O)N2CC(CC)Oc3ccccc32)sc2c1CCCC2 (configuration not stated)	i
CCc1ccc(OCc2nc(CCN(C)C(=O)Nc3ccc(C(=O)OC)cc3)no2)cc1	+
COc1cc(O)cc(C2CC(=O)c3c(O)cc(OC4OC(CO)C(O)C(O)C4OC4OC(C)C(O)C(O)C4O)cc3O2)c1 (configuration not stated)	i
c1ccc(-c2nnc3sc(-c4c[nH]c5ccccc45)nn23)cc1	i
CCN1C(=O)CCc2cc(NC(=O)CN3C(=O)c4ccccc4C3=O)ccc21	i
CCc1ccc(CC2C(=O)Nc3c(C)cc(C)cc32)cc1 (configuration not stated)	i
Cc1c(C(=O)NCCc2nc(-c3ccccc3)no2)oc2cc(Br)ccc12	i
Cc1c(Cl)cccc1NC(=O)CN1C(=O)C(C)CSc2ccc(S(=O)(=O)N3CCCC3)cc21 (configuration not stated)	i
CN1CCN(CCNC(=O)c2cc3n(n2)CCCC3)CC1	i
CCc1nc(C)cn1S(=O)(=O)c1ccc2c(c1)N(C(C)=O)CC(C)O2 (configuration not stated)	i
CCc1noc(-c2ccc(NC(=O)C3CC(=O)N(c4ccc(C)cc4)C3)cc2)n1 (configuration not stated)	i
SMILES	Choline anaer gr
Clc1cccc(-c2noc3ncnc(NCc4ccc5c(c4)OCO5)c23)c1	i
O=C(CC1CCCC1)N1CCN(Cc2noc(-c3ccccc3)n2)CC1	i
CCCOc1ccc(C2NCCc3c2[nH]c2ccccc32)cc1OC (configuration not stated)	i
Cn1cc(C2=C(c3cn(CCCSC(=N)N)c4ccccc34)C(=O)NC2=O)c2ccccc21	i
NC(N)=N/N=C/c1c(Cl)cccc1Cl	+!
CCC(=O)N1CCCN(S(=O)(=O)C(C)C)CC1	i
Cc1nc(CC(=O)Nc2ccccc2C)cs1	i
Oc1ccc(C2NCCc3c2[nH]c2ccc(Cl)cc32)cc1 (configuration not stated)	+
CCN1CCN(c2ccc(NC(=O)c3ccccc3Cl)c(C(=O)O)c2)CC1	i
O=C(c1ccc(NC2CCCC2)nn1)N1CCc2ccccc21	i
O=C(Nc1ccc(N2CCN(C3CCCCC3)CC2)cc1C(=O)O)c1ccccc1Cl	i
CC(C)c1nnc(-c2ccc(S(=O)(=O)N3CCCC3)o2)o1	i
Cc1cc(C(=O)Nc2cccc(Cl)c2C)no1	i
CC(C)(C)c1ccc(S(=O)(=O)Nc2ccc(-c3nnc(-c4ccccc4)o3)cc2)cc1	i
O=C(Nc1c2c(nn1-c1ccc(F)cc1)CSC2)c1ccc(Br)cc1	i
Cc1cccc(C(=O)N2CCN(c3ncnc4c3c(-c3ccccc3)cn4-c3ccccc3)CC2)c1	i
O=C(COc1ccc(-c2cnc3ccccc3n2)cc1)Nc1cc(F)ccc1F	i
Cc1ccc(-c2csc(C(N)=O)c2-n2cccc2)cc1	i
CCc1ccccc1NC(=O)C1CCCCN1S(=O)(=O)c1ccc2c(c1)nnn2CCOC (configuration not stated)	i
CC1CCCN(c2ccc(NC(=O)c3ccccc3Cl)c(C(=O)O)c2)C1 (configuration not stated)	+
